The text below walks through data of ChEMBL document CHEMBL2218924, “A broad activity screen in support of a chemogenomic map for kinase signalling research and drug discovery” (Biochem J, 2013).

Experiment [1] deals with Ephrin type-A receptor 7 (Homo sapiens) (UniProt Q15375). As to conditions: at 10 µM; call rule not given here.
For experiment [2], the target named is T1, Ephrin type-B receptor 3 (Homo sapiens) (UniProt P54753).
T1 sequence (whole entry): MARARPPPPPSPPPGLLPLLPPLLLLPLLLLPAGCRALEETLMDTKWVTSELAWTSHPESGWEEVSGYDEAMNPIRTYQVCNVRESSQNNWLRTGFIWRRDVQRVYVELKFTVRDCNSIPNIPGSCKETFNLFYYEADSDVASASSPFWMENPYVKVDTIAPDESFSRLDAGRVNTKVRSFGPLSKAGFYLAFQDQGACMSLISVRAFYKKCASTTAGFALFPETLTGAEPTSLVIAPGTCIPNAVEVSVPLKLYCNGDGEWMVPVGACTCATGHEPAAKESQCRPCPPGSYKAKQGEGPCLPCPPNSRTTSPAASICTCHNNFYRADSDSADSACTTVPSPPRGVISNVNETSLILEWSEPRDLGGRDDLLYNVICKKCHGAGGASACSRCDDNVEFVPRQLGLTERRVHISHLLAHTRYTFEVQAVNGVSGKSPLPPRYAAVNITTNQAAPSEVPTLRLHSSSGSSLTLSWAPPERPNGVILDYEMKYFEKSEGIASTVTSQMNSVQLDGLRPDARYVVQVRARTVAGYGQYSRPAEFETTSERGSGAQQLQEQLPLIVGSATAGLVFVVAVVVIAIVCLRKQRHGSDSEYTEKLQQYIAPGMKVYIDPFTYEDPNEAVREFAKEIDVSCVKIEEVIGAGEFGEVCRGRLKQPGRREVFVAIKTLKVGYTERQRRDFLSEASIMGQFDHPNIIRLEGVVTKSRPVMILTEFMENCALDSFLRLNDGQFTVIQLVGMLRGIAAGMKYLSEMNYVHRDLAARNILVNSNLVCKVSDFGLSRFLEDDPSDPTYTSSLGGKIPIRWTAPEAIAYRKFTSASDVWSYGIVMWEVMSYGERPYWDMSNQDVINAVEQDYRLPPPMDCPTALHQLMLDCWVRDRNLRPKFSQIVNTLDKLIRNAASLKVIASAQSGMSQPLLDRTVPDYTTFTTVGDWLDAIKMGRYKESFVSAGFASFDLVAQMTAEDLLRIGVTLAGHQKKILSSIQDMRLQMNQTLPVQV
As to conditions: at 1 µM.

Experiment [3] addresses T1, Ephrin type-B receptor 3 (Homo sapiens). Particulars: at 10 µM.
The target in experiment [4] is T2, Ephrin type-B receptor 4 (Homo sapiens) (UniProt P54760).
T2 sequence (whole entry): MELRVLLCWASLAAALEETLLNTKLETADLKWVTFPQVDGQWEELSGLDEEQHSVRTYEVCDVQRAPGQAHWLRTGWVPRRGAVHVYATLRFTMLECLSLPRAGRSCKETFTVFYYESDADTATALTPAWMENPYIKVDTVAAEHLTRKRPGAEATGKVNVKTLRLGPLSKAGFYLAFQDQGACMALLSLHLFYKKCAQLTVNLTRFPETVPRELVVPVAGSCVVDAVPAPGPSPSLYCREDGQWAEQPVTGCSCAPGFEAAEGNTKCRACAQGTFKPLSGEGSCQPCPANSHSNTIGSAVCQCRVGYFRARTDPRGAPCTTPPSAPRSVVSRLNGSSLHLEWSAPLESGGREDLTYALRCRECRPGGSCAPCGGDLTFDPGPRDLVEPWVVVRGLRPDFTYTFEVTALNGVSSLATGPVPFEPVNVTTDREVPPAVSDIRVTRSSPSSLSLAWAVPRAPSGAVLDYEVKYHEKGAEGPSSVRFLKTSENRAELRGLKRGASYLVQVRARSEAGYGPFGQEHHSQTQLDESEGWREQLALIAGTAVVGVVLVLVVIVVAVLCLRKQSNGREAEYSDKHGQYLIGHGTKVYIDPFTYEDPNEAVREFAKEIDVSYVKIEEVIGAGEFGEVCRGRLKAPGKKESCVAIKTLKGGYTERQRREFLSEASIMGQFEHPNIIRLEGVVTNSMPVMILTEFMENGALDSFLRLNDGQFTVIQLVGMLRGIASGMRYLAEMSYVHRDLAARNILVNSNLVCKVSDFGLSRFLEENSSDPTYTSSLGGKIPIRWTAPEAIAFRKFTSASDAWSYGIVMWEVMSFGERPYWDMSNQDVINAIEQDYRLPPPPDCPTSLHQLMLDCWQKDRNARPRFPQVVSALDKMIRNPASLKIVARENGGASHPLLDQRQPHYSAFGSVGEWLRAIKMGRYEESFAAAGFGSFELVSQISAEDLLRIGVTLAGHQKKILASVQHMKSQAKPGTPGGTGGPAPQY
Particulars: at 1 µM.

The target of experiment [5] is T2, Ephrin type-B receptor 4 (Homo sapiens). As to conditions: at 10 µM.
The target of experiment [6] is Receptor tyrosine-protein kinase erbB-4 (Homo sapiens) (UniProt Q15303). As to conditions: at 1 µM.
For experiment [7] the target is unchanged. As to conditions: at 10 µM.
Experiment [8] addresses Focal adhesion kinase 1 (Homo sapiens) (UniProt Q05397). As to conditions: at 1 µM.

Receptor tyrosine-protein kinase erbB-4 (Homo sapiens), sequence (Q15303 whole entry): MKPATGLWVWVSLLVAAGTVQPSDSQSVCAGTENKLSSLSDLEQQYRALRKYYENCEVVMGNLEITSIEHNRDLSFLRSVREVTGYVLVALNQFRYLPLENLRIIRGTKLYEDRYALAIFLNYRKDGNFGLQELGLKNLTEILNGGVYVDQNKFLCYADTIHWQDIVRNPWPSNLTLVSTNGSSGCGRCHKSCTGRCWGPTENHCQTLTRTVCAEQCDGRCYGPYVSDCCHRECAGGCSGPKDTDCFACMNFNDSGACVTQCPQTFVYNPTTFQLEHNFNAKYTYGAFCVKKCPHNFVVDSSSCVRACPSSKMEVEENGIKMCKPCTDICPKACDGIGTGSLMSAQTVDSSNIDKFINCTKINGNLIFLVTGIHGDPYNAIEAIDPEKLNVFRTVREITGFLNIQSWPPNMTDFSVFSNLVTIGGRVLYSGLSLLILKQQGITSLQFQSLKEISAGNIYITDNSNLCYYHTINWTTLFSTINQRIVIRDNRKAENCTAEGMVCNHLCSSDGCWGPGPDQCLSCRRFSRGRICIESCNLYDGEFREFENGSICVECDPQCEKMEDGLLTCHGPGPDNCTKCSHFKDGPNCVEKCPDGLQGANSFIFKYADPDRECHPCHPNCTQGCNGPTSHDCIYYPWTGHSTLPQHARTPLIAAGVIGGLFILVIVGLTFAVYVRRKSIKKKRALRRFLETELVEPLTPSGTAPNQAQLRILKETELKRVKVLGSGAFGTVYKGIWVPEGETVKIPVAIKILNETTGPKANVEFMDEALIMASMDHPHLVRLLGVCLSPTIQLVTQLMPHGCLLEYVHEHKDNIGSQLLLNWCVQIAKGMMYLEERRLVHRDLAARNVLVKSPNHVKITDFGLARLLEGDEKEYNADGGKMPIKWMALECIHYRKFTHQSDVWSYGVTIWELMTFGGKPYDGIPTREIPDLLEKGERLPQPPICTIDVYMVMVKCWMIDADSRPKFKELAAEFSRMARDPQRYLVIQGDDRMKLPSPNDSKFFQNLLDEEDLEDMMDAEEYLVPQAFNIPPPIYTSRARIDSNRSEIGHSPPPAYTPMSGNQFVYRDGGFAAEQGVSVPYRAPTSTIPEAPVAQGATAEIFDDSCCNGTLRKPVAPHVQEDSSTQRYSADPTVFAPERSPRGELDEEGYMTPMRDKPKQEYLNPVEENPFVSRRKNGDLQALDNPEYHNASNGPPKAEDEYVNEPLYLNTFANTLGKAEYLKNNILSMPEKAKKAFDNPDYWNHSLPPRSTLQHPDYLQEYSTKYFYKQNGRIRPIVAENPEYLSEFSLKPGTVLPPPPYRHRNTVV
Ephrin type-A receptor 7 (Homo sapiens), sequence (Q15375 28-998 limits assumed): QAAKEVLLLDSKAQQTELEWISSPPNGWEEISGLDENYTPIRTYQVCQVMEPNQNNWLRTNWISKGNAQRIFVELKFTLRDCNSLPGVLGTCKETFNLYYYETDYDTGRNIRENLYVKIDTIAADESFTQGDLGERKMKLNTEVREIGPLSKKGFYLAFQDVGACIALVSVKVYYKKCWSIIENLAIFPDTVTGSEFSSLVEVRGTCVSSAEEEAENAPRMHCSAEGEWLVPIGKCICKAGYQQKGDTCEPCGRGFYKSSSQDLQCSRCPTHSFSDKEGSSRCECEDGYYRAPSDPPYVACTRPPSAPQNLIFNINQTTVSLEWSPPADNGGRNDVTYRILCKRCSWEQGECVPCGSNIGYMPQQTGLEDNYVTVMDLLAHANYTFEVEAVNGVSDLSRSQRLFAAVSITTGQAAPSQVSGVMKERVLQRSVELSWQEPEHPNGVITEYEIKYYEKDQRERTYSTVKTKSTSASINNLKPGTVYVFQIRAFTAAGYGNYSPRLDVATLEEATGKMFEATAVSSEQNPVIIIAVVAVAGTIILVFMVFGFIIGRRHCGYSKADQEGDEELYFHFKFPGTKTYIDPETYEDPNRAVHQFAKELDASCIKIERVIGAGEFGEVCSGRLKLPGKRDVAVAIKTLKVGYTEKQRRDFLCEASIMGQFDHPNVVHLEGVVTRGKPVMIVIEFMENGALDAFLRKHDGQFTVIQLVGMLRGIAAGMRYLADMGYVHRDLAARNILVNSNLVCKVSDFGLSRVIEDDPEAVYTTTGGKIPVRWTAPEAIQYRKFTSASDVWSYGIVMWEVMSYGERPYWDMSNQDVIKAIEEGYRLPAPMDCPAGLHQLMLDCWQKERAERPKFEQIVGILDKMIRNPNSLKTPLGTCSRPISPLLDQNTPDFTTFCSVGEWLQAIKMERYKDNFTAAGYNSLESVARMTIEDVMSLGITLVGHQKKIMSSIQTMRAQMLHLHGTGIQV
Focal adhesion kinase 1 (Homo sapiens), sequence (Q05397 2-1052 limits assumed): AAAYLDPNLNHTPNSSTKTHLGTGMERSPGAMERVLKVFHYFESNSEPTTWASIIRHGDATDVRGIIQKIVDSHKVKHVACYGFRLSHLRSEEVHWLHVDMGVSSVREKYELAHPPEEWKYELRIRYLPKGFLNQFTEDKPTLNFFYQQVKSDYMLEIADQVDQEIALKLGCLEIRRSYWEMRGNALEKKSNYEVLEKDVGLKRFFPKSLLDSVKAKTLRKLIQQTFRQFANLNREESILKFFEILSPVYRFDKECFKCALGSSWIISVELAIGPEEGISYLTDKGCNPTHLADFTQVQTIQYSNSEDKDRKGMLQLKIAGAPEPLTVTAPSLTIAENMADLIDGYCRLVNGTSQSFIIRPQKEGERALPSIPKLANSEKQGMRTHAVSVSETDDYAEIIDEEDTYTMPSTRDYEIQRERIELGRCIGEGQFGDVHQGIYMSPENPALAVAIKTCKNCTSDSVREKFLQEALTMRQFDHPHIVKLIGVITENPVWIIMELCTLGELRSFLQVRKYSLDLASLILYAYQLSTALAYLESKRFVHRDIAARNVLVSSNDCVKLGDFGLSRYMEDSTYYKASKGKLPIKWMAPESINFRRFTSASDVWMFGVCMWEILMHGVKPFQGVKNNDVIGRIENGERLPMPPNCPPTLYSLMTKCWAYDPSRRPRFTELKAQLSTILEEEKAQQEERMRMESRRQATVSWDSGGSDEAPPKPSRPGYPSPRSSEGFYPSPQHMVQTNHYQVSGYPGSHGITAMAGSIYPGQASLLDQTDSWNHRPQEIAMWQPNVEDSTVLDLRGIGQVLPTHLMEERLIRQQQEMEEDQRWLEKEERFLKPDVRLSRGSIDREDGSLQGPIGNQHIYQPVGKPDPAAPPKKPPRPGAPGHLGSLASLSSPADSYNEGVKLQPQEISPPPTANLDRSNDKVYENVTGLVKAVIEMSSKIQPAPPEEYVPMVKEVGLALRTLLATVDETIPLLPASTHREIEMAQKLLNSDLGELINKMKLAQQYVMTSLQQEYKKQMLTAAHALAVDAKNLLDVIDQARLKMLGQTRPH

As for `COc1cc2ncc(-c3ccccc3)nc2cc1OC`, the residual activity (as a rule, the signal under treatment as a percentage of the control signal) in experiment [1] is 94%; in experiment [2], 132% (inactive); in experiment [3], 90%; in experiment [4], 125%; in experiment [5], 123%; in experiment [6] it was 88%. The figures for the residual activity in experiment [7] and in experiment [8] were 85% and 139%, respectively.
